CYP2C9 act = CYP2C9 (human) activation | P11712 | recombinant CYP2C9, luciferin-H conversion, luminescence; hits give high values; factor 1 = untreated enzyme, 0 = blocked | activation factor at 5 µM | 1.4% of 96,000 active | AID 1024;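 active = activation factor of 2 or more for CYP2C9 at a 5 µM dose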
CYP2C19 inh = inhibitors of human CYP2C19; 21% of 96,000 active; inhibition, % at 5 µM; P33261; CYP2C19 Supersomes, luciferin-H EGE luminescence, 30 min;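 active = CYP2C19 inhibition above a set limit at 5 µM in the primary screen, cut at about 50% in these data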
Target sequence (P33261 whole entry, looked up): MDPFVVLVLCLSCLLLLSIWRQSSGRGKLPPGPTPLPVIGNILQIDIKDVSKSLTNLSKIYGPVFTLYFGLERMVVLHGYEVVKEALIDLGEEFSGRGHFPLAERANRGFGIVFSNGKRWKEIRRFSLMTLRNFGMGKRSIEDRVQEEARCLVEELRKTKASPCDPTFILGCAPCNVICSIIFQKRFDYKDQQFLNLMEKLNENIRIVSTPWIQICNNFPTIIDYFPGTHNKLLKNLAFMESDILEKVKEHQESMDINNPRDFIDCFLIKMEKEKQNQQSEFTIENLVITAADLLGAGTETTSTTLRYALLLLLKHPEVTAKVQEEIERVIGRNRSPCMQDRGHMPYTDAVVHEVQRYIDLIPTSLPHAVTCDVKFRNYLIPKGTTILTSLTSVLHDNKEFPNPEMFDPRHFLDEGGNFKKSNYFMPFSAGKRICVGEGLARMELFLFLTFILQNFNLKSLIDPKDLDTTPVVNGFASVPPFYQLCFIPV
EphB4 ephrin blk = antagonists of human EphB4-ephrin-B2 interaction; EphB4 LBD / TNYL-RAW-Alexa532 peptide, fluorescence polarization; inhibition, % at 7 µM; 0.15% of 97,000 active; AID 720;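 active = inhibition above the screen-wide mean inhibition plus 3 SD, cut at about 15% in these data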
CYP2C19 act = cytochrome P450 2C19 (human) activation. P33261. 96,000 tested, under 10 active. recombinant CYP2C19, luciferin-H EGE luminescence; hits give high values; 0 = fully inhibited enzyme, 1 = untreated enzyme. AID 1025. activation factor at 5 µM;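 active = activation factor of at least 2 at 5 µM in the primary screen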
CYP2C9 inhib = blocks human cytochrome P450 2C9. P11712. CYP2C9 Supersomes, luciferin-H conversion, luminescence. inhibition, % at 5 µM. 20% of 96,000 active;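 active = blocking of liver enzyme CYP2C9 beyond about 50% at 5 µM, limit read from the data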
Hits are given with their value; i = inactive; nt = not tested or not shown. Hits are enriched below; roughly 27% of the tested compounds scored in any of these assays.

SMILES	CYP2C9 act	CYP2C19 inh	EphB4 ephrin blk	CYP2C19 act	CYP2C9 inhib
CC(C)NS(=O)(=O)c1ccc(OCC(=O)N2CCCC2)c(Cl)c1	i	i	i	i	i
CCOC(=O)c1nnn(-c2nonc2N)c1-c1ccc(OCC)cc1	i	99.2	i	i	88.8
Cc1cc(C)nc(NC(=O)CSc2nnnn2-c2ccccc2)n1	i	51.6	i	i	i
Cc1nn(C(=O)c2cccs2)c(N)c1-c1ccccc1	i	i	nt	i	i
Cc1nn(C)c(C)c1N=Cc1c(O)ccc2ccccc12	i	i	i	i	i
CC(C)c1ccc(OCC(=O)NCc2ccco2)cc1	i	90	i	i	74
CC(/C=N/NC(=O)Cc1cccs1)=C\c1ccco1	i	i	i	i	i
CCOC(=O)c1c(N)n(CC(C)NC(=O)C2CC2)c2nc3ccccc3nc12 (stereo not drawn)	i	i	i	i	i
CC1C(=O)C(C)C(c2ccco2)NC1c1ccco1 (stereo not drawn)	i	94	nt	i	i
CNc1nc2sc3c(c2c(=O)n1C)CC(C)(C)SC3	i	73	nt	i	56
COc1ccc(C2C(C#N)=C(C)NC3=C2S(=O)(=O)c2ccccc23)cc1 (stereo not drawn)	nt	nt	i	nt	nt
COC(=O)[C@H](C)NC(=O)NC1CCCc2ccccc21 (stereo partly drawn)	i	i	i	i	i
CCCc1c(C)c(C#N)c2nc3ccccc3n2c1NCCCN1CCOCC1	i	i	i	i	i
COc1ccccc1N/N=C/c1c(CO)cnc(C)c1O	i	i	i	i	i
C=CCc1ccc(OCCOCCOc2ccccc2[N+](=O)[O-])c(OC)c1	i	85	i	i	77
NC(=O)C1(N2CCCCC2)CCN(C(=O)CSc2nc3ccccc3[nH]2)CC1	nt	nt	i	nt	nt
Cc1cc(NC(=O)CCCC(=O)N(CC(=O)NCCc2ccccc2)Cc2ccc(F)cc2)no1	i	i	i	i	i
COc1ccc(C2C3=C(N=C4SCC(=O)N42)c2ccccc2CC3)cc1 (stereo not drawn)	i	95.3	i	i	90.7
COC(=O)CSC1=C(C#N)C(c2ccc(F)cc2)CC(=O)N1 (stereo not drawn)	i	72.3	i	i	90.5
Cc1ccc(-c2nc3ncccn3c2NC2CCCC2)o1	i	i	i	i	i
N#Cc1cccc(NC(=O)Nc2cccs2)c1	i	i	i	i	83.8
CCOC(=O)N1CCN(S(=O)(=O)c2ccc3c(c2)oc(=O)n3C)CC1	i	58	i	i	i
CCCC(=O)Nc1cnc(NC(=O)c2cccc(F)c2)cc1C	i	68.4	i	i	i
CC1CCCN(c2c([N+](=O)[O-])c(=O)oc3ccccc23)C1 (stereo not drawn)	i	94	i	i	i
O=C(Nc1ccccc1C(=O)N1CCOCC1)C1COc2ccccc2O1 (stereo not drawn)	i	i	i	i	i
SMILES	CYP2C9 act	CYP2C19 inh	EphB4 ephrin blk	CYP2C19 act	CYP2C9 inhib
COCCNC(=O)Cn1cnc2ccc(S(=O)(=O)N3CCC(C)CC3)cc2c1=O	i	i	i	i	i
COC(=O)C1Cc2c([nH]c3ccccc23)CN1 (stereo not drawn)	i	71.1	i	i	i
CCc1ccc(OCC(=O)NCc2ccco2)c(Br)c1	i	87	i	i	72
CCCOc1ccc(N2CC(C(=O)Nc3ccccc3C(=O)NCc3ccco3)CC2=O)cc1 (stereo not drawn)	i	i	i	i	62
Cc1cc(C(=O)N2CC(C)CC(C)C2)n(-c2ccccc2)n1 (stereo not drawn)	i	i	nt	i	i
CCC(=O)N1CCc2cc(S(=O)(=O)NCCCN(CC)Cc3ccccc3)ccc21	i	i	i	i	i
CCCC(=O)c1cc(-c2nc3ccccc3n2C)n(C)c1	i	i	i	i	i
Cc1ccc(/C=N/NC(=O)c2c[nH]c3ccccc23)s1	i	i	i	i	i
Cc1nnc(NC(=O)CN2C(=O)c3ccccc3S2(=O)=O)s1	i	i	i	i	i
Cc1ccc(/C=N/N2C(=S)SC(C)(C)C2N(O)C(=O)Nc2ccc([N+](=O)[O-])cc2)cc1 (stereo not drawn)	i	i	i	i	i
Cc1cc(C)cc(OCC(=O)Nc2ccc(N3CCCC3)cc2)c1	i	i	i	i	i
CCC(C)C(=O)N1CCc2cc(-c3csc(N)n3)ccc21 (stereo not drawn)	i	78	i	i	70
O=C(COn1nnc2ccccc21)NCC1CCCCC1	i	55	i	i	i
COc1cc(CNCC(C)C)cc(Br)c1OCC(=O)Nc1ccccc1	nt	nt	i	nt	nt
COc1cccc(-c2nc(CS(=O)(=O)CC(=O)N3CCN(c4ccccn4)CC3)c(C)o2)c1	i	i	nt	i	51.2
N#CCCSc1ccccc1NC(=O)c1ccc(S(=O)(=O)N2CCCC2)cc1	i	i	i	i	75.6
CC(=O)NC(C)c1ccc(Cl)c(Cl)c1 (stereo not drawn)	i	75	i	i	i
COCCn1nnnc1C(c1ccc(Cl)cc1)N1CCSCC1 (stereo not drawn)	i	79	i	i	i
CCCC(=O)N1CCc2cc(OC)c(OC)cc2C1c1cc2cc3c(cc2[nH]c1=O)OCO3 (stereo not drawn)	nt	nt	i	nt	nt
COc1ccc(S(=O)(=O)N(C)CC(=O)Nc2ccccc2SC)cc1	i	98	i	i	i
Cc1ccc2nc(NC(=O)CNS(=O)(=O)c3ccc(Br)s3)sc2c1	i	i	i	i	63
CCNC(=O)c1c(C)[nH]c(C(=O)OCC)c1C	i	i	nt	i	i
CCOc1ccc(C(=O)CN2CCN(S(=O)(=O)c3ccc(OC)cc3)CC2)cc1	i	77.3	i	i	i
Cc1cc(OC(C)C(=O)N/N=C/CC(C)c2ccccc2)ccc1Cl (stereo not drawn)	i	73.9	i	i	i
O=S(=O)(Cc1ccc(Cl)cc1)N1CCCC1	i	93	i	i	i
SMILES	CYP2C9 act	CYP2C19 inh	EphB4 ephrin blk	CYP2C19 act	CYP2C9 inhib
O=C(CCC1COc2ccccc2O1)Nc1ncccc1O (stereo not drawn)	i	64	i	i	i
CCn1nnc(NC(=O)CSc2ccc(Cl)cc2)n1	i	i	nt	i	i
COc1ccccc1CNC(=O)COC(=O)c1ccc(NC(N)=O)cc1	i	i	nt	i	i
CC(C)c1cc(C(=O)Nc2cc(Br)ccc2O)no1	i	i	i	i	i
CCn1c(SCC(=O)OC(C)C)nnc1-c1cccc(Cl)c1	i	54.8	nt	i	i
COc1ccc(Cn2cc3c(-c4ccc(F)cc4)nnc-3c3cc(OC)c(OC)cc32)cc1	i	i	i	i	i
COc1ccc2nc(NC(=O)CCn3cccc3)sc2c1	i	i	i	i	i
CCOC(=O)C1=C(C)N(c2ccc(C)c(C)c2)C(=O)/C1=C\c1ccco1	i	i	i	i	i

Bioassay records (PubChem BioAssay)
